From PubChem BioAssay (NCI)
Compounds without any hit were thinned out: in the full panel of roughly 83,000, 20% have a hit.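 Growth was measured after 48 h exposure to one concentration of compound in 96-well plates. Values under 10 count as active.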 Unmarked numbers belong to inactive results. Calls of active or inactive are those of the source.

Legend:
Experiment in all cases: NCI-60 one-dose screen, 48 h (100 = growth as untreated, 0 = no growth, -100 = all killed)
Conditions in all cases: 10 µM unless noted
DU-145 prostate = test system: DU-145 prostate
K-562 leukemia = test system: K-562 leukemia
MALME-3M melanoma = test system: MALME-3M melanoma
MDA-MB-231 breast = test system: MDA-MB-231 breast
RXF 393 renal = test system: RXF 393 renal
SF-268 CNS = test system: SF-268 CNS
SF-295 CNS = test system: SF-295 CNS
SF-539 CNS = test system: SF-539 CNS
UACC-257 melanoma = test system: UACC-257 melanoma
M14 melanoma = test system: M14 melanoma
HCT-15 colon = test system: HCT-15 colon
HT29 colon = test system: HT29 colon
SNB-75 CNS = test system: SNB-75 CNS
SNB-19 CNS = test system: SNB-19 CNS
U251 CNS = test system: U251 CNS
PC-3 prostate = test system: PC-3 prostate
SK-MEL-5 melanoma = test system: SK-MEL-5 melanoma
UACC-62 melanoma = test system: UACC-62 melanoma
LOX IMVI melanoma = test system: LOX IMVI melanoma
SK-MEL-28 melanoma = test system: SK-MEL-28 melanoma

Compound	growth (DU-145 prostate)	growth (K-562 leukemia)	growth (MALME-3M melanoma)	growth (MDA-MB-231 breast)	growth (RXF 393 renal)	growth (SF-268 CNS)	growth (SF-295 CNS)	growth (SF-539 CNS)	growth (UACC-257 melanoma)	growth (M14 melanoma)	growth (HCT-15 colon)	growth (HT29 colon)	growth (SNB-75 CNS)	growth (SNB-19 CNS)	growth (U251 CNS)	growth (PC-3 prostate)	growth (SK-MEL-5 melanoma)	growth (UACC-62 melanoma)	growth (LOX IMVI melanoma)	growth (SK-MEL-28 melanoma)
COc1ccc(C2=C/C(=C\c3ccccc3O)C(=O)N2Cc2ccccc2)cc1	96.2%	51.1%	63.4%	93.7%	76.2%	86.5%	94%	101%	71.7%	50.5%	67.6%	102%	92.3%	82.3%	83.9%	52.2%	66.2%	63.9%	81%	79.9%
CCCS(=O)(=O)Nc1cccc(Nc2ncnc3cc(NC(=O)CCl)ccc23)c1Cl	-92.8% (active)	0% (active)	-79.2% (active)	-72.5% (active)	-87.3% (active)	-55.9% (active)	-80.5% (active)	-85% (active)	10.3%	-43.5% (active)	-26.7% (active)	-63.4% (active)	-93.3% (active)	0.0363% (active)	-93.3% (active)	-25.7% (active)	-85.3% (active)	-66.2% (active)	-83.9% (active)	-22.8% (active)
CCCC[N+]1(C)CCN=C1Cc1ccccc1 (stereo not given)	106%	84.6%	98.2%	109%	100%	97.7%	97.4%	96.2%	93.7%	106%	103%	89.3%	99.6%	104%	95.8%	87.2%	97.8%	96.7%	99.8%	110%
O=C(O)/C=C\C(=O)Nc1ccc2c(c1)Cc1cc(F)ccc1-2	111%	104%	98.9%	112%	114%	96%	96.4%	94.9%	115%	96.4%	100%	96.3%	86%	103%	106%	97.3%	101%	103%	96.4%	105%
COc1ccc2c(O)cc3c(c2c1)[C@H](CCl)CN3C(=O)c1cc2cc(NC(=O)CCN3CCOCC3)ccc2[se]1	-0.877% (active)	70.1%	-88% (active)	-58.4% (active)	-88.4% (active)	-42.7% (active)	-77.7% (active)	-64.4% (active)	-47.5% (active)	-71.1% (active)	0% (active)	-39.8% (active)	-87.8% (active)	-76.2% (active)	-85.7% (active)	74.1%	-85.9% (active)	-76.4% (active)	-62.5% (active)	-58.7% (active)
CN1/C(=C/C=C/c2n(Cc3ccc4ccccc4c3)c(Cl)c(Cl)[n+]2Cc2ccc3ccccc3c2)Oc2ccccc21	-86.6% (active)	89.4%	-97.1% (active)	-94% (active)	-88.2% (active)	-69.4% (active)	-68.4% (active)	-94% (active)	-77.9% (active)	-77% (active)	-72.9% (active)	-79.7% (active)	-63.6% (active)	-96.3% (active)	-97.3% (active)	-78.4% (active)	-99.4% (active)	-94.4% (active)	-93.8% (active)	-89.5% (active)
CCN1CCN(c2nc(NNC(=O)c3ccc(OC)cc3)nc(N3CCN(C(c4ccccc4)c4ccccc4)CC3)n2)CC1	72.2%	14%	-63.7% (active)	82.9%	55.7%	81.8%	71.3%	73.2%	10.3%	-40.5% (active)	22.2%	15.6%	45.9%	78.3%	39.5%	30.2%	-74.4% (active)	68.3%	1.43% (active)	64.1%
CCC(C)C(N)C(=O)NC(CC(C)C)C(=O)N1CCCC1C(=O)NC(Cc1c[nH]c2ccccc12)C(=O)NC(CCCCN)C(=O)NC(Cc1c[nH]c2ccccc12)C(=O)N1CCCC1C(=O)NC(Cc1c[nH]c2ccccc12)C(=O)NC(Cc1c[nH]c2ccccc12)C(=O)N1CCCC1C(=O)NC(Cc1c[nH]c2ccccc12)C(=O)NC(CCCNC(=N)N)C(=O)NC(CCCNC(=N)N)C(N)=O (stereo not given)	98.4%	104%	122%	116%	110%	116%	144%	110%	97.8%	108%	106%	83.5%	105%	106%	112%	91.7%	104%	102%	98.5%	114%
N#CSCc1cc(Cl)c(CSC#N)cc1Cl	59.7%	29.2%	58%	57.6%	34.3%	63.3%	97.5%	45.7%	103%	27.4%	31.9%	40.6%	47.9%	89%	106%	75.8%	48.5%	71.1%	30.5%	87.9%
O=C(Nc1ncc(Cc2ccccc2Cl)s1)c1ccc2c(c1)OCCO2	9.81% (active)	8.27% (active)	56.6%	23.5%	9.52% (active)	41.2%	11.7%	-8.75% (active)	53.1%	10.3%	10.4%	6.05% (active)	3.37% (active)	36%	14.7%	23.4%	-25.1% (active)	27.9%	23.6%	76.3%
CCN(CC)c1ccc(/C=N/NC(=O)c2ccccc2Nc2ccnc(C(F)(F)F)c2)c(O)c1	20.7%	62.9%	45.3%	56.8%	51.4%	14.5%	24.1%	-11.1% (active)	19.2%	-17.4% (active)	32.6%	37.7%	43.8%	20.1%	14.8%	36%	3.96% (active)	19.4%	5.58% (active)	47.9%
O=C(CN1C(=O)NC2NC(=O)NC21)N/N=C/c1cccc([N+](=O)[O-])c1 (stereo not given)	110%	103%	105%	104%	104%	99%	102%	100%	118%	109%	100%	107%	80%	98.8%	111%	106%	100%	88.8%	98.1%	111%
CCCCCCCCCCCCCC[n+]1ccc2c(C)c3c(c(C)c2c1)c1cc(O)ccc1n3CC	-93.4% (active)	-55.7% (active)	-84.7% (active)	-74.6% (active)	-63.3% (active)	-82.7% (active)	-54.3% (active)	-83.9% (active)	-69.3% (active)	-86.7% (active)	19.9%	4.46% (active)	-59.9% (active)	-77.9% (active)	-89% (active)	-88% (active)	-89.9% (active)	-68.5% (active)	-70% (active)	-93.9% (active)
COc1ccc(NC(=O)c2sc3nc(C)c(C(=O)c4ccccc4)cc3c2N)cc1	116%	94.2%	102%	98.6%	87.8%	104%	103%	102%	96.9%	106%	95.2%	89.8%	107%	90.8%	100%	97%	103%	79.9%	108%	89.9%
CSc1nc(N)c2c(n1)NC(c1ccccc1)C1CCc3ccccc3C1=N2 (stereo not given)	74.5%	47.7%	113%	71.9%	84.4%	60.1%	41.7%	102%	88.7%	55.7%	46.8%	42.7%	84%	79%	68.2%	11.9%	51%	42.6%	43.3%	81.5%
Cc1ccc(-c2nn(CC(=O)N3CCOCC3)c(N)c2C#N)cc1	111%	99.8%	104%	108%	110%	99%	102%	99.2%	107%	104%	105%	112%	89.4%	97.4%	99.4%	100%	102%	93.1%	100%	102%
